# Laboratory results taken from ChEMBL document CHEMBL4303097 (2020).
# In all, about 1,500 compounds were measured (“Inhibition index”: median about 0.17, highest 2% from about 1.3 on). This is one part of a sample in which the highest values are shown more often than they occur.
# System: SARS-CoV-2
# Assay: Inhibition of cell viability relative to arbidol control (inhibition index > 1 indicates higher activity) measured by fluorescence (OD590nm) in Vero E6 cells infected with SARS-CoV-2 (strain BavPat1) at MOI 0.002 after 72hrs
# Type: functional, Chlorocebus sabaeus, Vero C1008
row,Structure (SMILES),Inhibition index
1,Br.COc1ccc2c3c1O[C@H]1C[C@@H](O)C=C[C@@]31CCN(C)C2 [GALANTAMINE HYDROBROMIDE],0.03283
2,CN(C)CCC(c1ccccc1)c1ccccn1.O=C(O)/C=C\C(=O)O (stereo not given) [PHENIRAMINE MALEATE],0.01395
3,C=CCOc1ccccc1OCC(O)CNC(C)C.Cl (stereo not drawn) [OXPRENOLOL HYDROCHLORIDE],1.632
4,C[C@]12Cc3c[nH]nc3C[C@@H]1CC[C@@H]1[C@@H]2CC[C@@]2(C)[C@H]1CC[C@]2(C)O [STANOZOLOL],0.4173
5,CN(C)C(=N)NC(=N)N.Cl [METFORMIN HYDROCHLORIDE],0.00269
6,CCC(=O)O[C@@H]1CC(=O)O[C@H](C)C/C=C/C=C/[C@H](O)[C@H](C)C[C@H](CC=O)[C@H](O[C@@H]2O[C@H](C)[C@@H](O[C@H]3C[C@@](C)(O)[C@@H](OC(=O)CC)[C@H](C)O3)[C@H](N(C)C)[C@H]2O)[C@H]1OC [MIDECAMYCIN],0.09553
7,Nc1nc(/C(=C/CC(=O)O)C(=O)N[C@@H]2C(=O)N3C(C(=O)O)=CCS[C@H]23)cs1 [CEFTIBUTEN],0.07268
8,C[C@]12CCC3=C4CCC(=O)C=C4CC[C@H]3[C@@H]1CC[C@@]2(O)CC#N [DIENOGEST],0.1822
9,CC(=O)S[C@@H]1CC2=CC(=O)CC[C@]2(C)[C@H]2CC[C@@]3(C)[C@@H](CC[C@@]34CCC(=O)O4)[C@H]12 [SPIRONOLACTONE],0.4829
10,C[C@]12CC[C@@H]3c4ccc(O)cc4CC[C@H]3[C@@H]1C[C@@H](O)[C@@H]2O [ESTRIOL],0.6126
11,Cc1[nH]cnc1CN1CCc2c(c3ccccc3n2C)C1=O.Cl [ALOSETRON HYDROCHLORIDE],0.152
12,CCN(CC)CCOC(=O)C(c1ccccc1)c1ccccc1.Cl [ADIPHENINE HYDROCHLORIDE],0.1368
13,Cl.Nc1nc2ccc(OC(F)(F)F)cc2s1,0.04491
14,COc1ccc(-c2noc(CC(=O)O)c2-c2ccc(OC)cc2)cc1 [MOFEZOLAC],0.1442
15,CN(C)CCCN1c2ccccc2[S+]([O-])c2ccc(Cl)cc21 (stereo not given) [CHLOROPROMAZINE SULFOXIDE],0.938
16,Nc1c2ccccc2nc2ccccc12 [AMINACRINE],-0.2464
17,C[C@H](CCc1ccccc1)NC[C@H](O)c1ccc(O)c(C(N)=O)c1 [DILEVALOL],1.277
18,C[C@]12COC(=O)C[C@@H]1CC[C@@H]1[C@@H]2CC[C@@]2(C)[C@H]1CC[C@]2(C)O [OXANDROLONE],0.1105
19,Nc1nc2[nH]cc(CCc3ccc(C(=O)N[C@@H](CCC(=O)[O-])C(=O)[O-])cc3)c2c(=O)[nH]1.[Na+].[Na+] [PEMETREXED DISODIUM],0.05416
20,CCOCCn1c(N2CCCN(C)CC2)nc2ccccc21.O=C(O)/C=C/C(=O)O.O=C(O)/C=C/C(=O)O [EMEDASTINE DIFUMARATE],0.1648
21,CC(C)n1c(/C=C/[C@H](O)C[C@H](O)CC(=O)[O-])c(-c2ccc(F)cc2)c2ccccc21.[Na+],-0.06663
22,CC(C)(C)NCC(O)c1ccc(O)c(CO)c1 (stereo not given) [ALBUTEROL],0.0995
23,Cl.O=C(OCC(O)CO)c1ccccc1Nc1ccnc2cc(Cl)ccc12 (stereo not given),0.07624
24,CC[N+](C)(C)Cc1ccccc1Br.Cc1ccc(S(=O)(=O)[O-])cc1 [BRETYLIUM TOSYLATE],0.2627
25,CC(C)=C/C(C)=N/Nc1nncc2ccccc12 [BUDRALAZINE],1.549
26,CO/N=C(\C(=O)N[C@@H]1C(=O)N2C(C(=O)OC(C)OC(C)=O)=C(COC(N)=O)CS[C@H]12)c1ccco1 (stereo partly drawn) [CEFUROXIME AXETIL],0.1456
27,O=C(NC1CCN(CCCCC2(C(=O)NCC(F)(F)F)c3ccccc3-c3ccccc32)CC1)c1ccccc1-c1ccc(C(F)(F)F)cc1 [LOMITAPIDE],-0.295
28,CO[C@@H]1[C@@H](O[C@@H]2O[C@H](C)[C@@H](O[C@H]3C[C@@](C)(O)[C@@H](O)[C@H](C)O3)[C@H](N(C)C)[C@H]2O)[C@@H](CC=O)C[C@@H](C)[C@@H](O[C@H]2CC[C@H](N(C)C)[C@@H](C)O2)/C=C/C=C/C[C@@H](C)OC(=O)C[C@H]1OC(C)=O,1.276

row,Structure (SMILES),Inhibition index
1,Nc1ccc(S(=O)(=O)[N-]c2cnc3ccccc3n2)cc1.[Na+] [SULFAQUINOXALINE SODIUM],-0.000446
2,COc1cc(C)c(/C=C/C(C)=C/C=C/C(C)=C/C(=O)O)c(C)c1C [ACITRETIN],0.2609
3,C[C@]12C/C(=C\O)C(=O)C[C@@H]1CC[C@@H]1[C@@H]2CC[C@@]2(C)[C@H]1CC[C@]2(C)O,1.738
4,COc1c(-c2ccc3cc(NS(C)(=O)=O)ccc3c2)cc(-n2ccc(=O)[nH]c2=O)cc1C(C)(C)C [DASABUVIR],0.184
5,CC(=O)[C@H]1CC[C@H]2[C@@H]3CC[C@H]4C[C@H](O)CC[C@]4(C)[C@H]3C(=O)C[C@]12C [ALFAXALONE],0.7131
6,CC(C)(C)C(=O)OCOC(=O)[C@@H]1N2C(=O)[C@@H](NC(=O)[C@H](N)c3ccccc3)[C@H]2SC1(C)C [PIVAMPICILLIN],0.3125
7,C[C@@H](O)[C@H]1C(=O)N2C(C(=O)O)=C(SCCNC=N)C[C@H]12 [IMIPENEM ANHYDROUS],0.0698
8,Clc1ccc(CCC(Cn2ccnc2)Sc2c(Cl)cccc2Cl)cc1.O=[N+]([O-])O (stereo not given) [BUTOCONAZOLE NITRATE],-0.1062
9,COc1cc2nc(N3CCN(C(=O)C4CCCO4)CC3)nc(N)c2cc1OC.Cl (stereo not given),-0.01131
10,CC1(C)S[C@@H]2[C@H](NC(=O)[C@H](N)c3ccccc3)C(=O)N2[C@H]1C(=O)OC1OC(=O)c2ccccc21.Cl (stereo partly drawn) [TALAMPICILLIN HYDROCHLORIDE],0.5053
11,CN1[C@@H]2CC[C@H]1C[C@@H](OC1c3ccccc3CCc3ccccc31)C2.O=C(O)CC(O)(CC(=O)O)C(=O)O [DEPTROPINE CITRATE],-0.3511
12,CC(=O)O[C@]1(C(C)=O)CC[C@H]2[C@@H]3C=C(Cl)C4=CC(=O)C5CC5[C@]4(C)[C@H]3CC[C@@]21C (stereo not given in full),0.4824
13,Cc1cc(/C=C/c2ccc3cc(N(C)C)ccc3[n+]2C)c(C)n1-c1ccccc1.Cc1cc(/C=C/c2ccc3cc(N(C)C)ccc3[n+]2C)c(C)n1-c1ccccc1.O=C([O-])c1cc2ccccc2c(Cc2c(O)c(C(=O)[O-])cc3ccccc23)c1O [PYRVINIUM PAMOATE],-0.3469
14,CC1(C)S[C@@H]2[C@H](NC(=O)[C@@H](c3ccccc3)S(=O)(=O)O)C(=O)N2[C@H]1C(=O)O.[Na+].[Na+],0.4594
15,C[C@]12CCC(=O)C=C1CC[C@@H]1[C@@H]2[C@@H](O)C[C@@]2(C)[C@H]1CC[C@]2(O)C(=O)CO [HYDROCORTISONE],0.1194
16,CNC(=C[N+](=O)[O-])NCCSCc1ccc(CN(C)C)o1.Cl [RANITIDINE HYDROCHLORIDE],0.09309
17,CCSc1ccc2c(c1)N(CCCN1CCN(C)CC1)c1ccccc1S2.O=C(O)/C=C\C(=O)O,-0.4349
18,CN1CCC(=C2c3ccccc3CCc3cccnc32)CC1.O=C(O)/C=C\C(=O)O.O=C(O)/C=C\C(=O)O [AZATADINE MALEATE],0.8296
19,C/C(=C(/CCO)SSCC1CCCO1)N(C=O)Cc1cnc(C)nc1N.Cl (stereo not given),1.385
20,N[C@@H]1CONC1=O [CYCLOSERINE],1.427
21,CC(=O)OCC1=C(C(=O)[O-])N2C(=O)[C@@H](NC(=O)Cc3cccs3)[C@H]2SC1.[Na+] [CEPHALOTHIN SODIUM],0.1149
22,COc1cccc(N(C)C(=S)Oc2ccc3c(c2)CCCC3)n1 [LIRANAFTATE],0.6869
23,CN[C@H](CC(C)C)C(=O)N[C@H]1C(=O)N[C@@H](CC(N)=O)C(=O)N[C@H]2C(=O)N[C@H]3C(=O)N[C@H](C(=O)N[C@H](C(=O)O)c4cc(O)cc(O)c4-c4cc3ccc4O)[C@H](O)c3ccc(c(Cl)c3)Oc3cc2cc(c3O[C@@H]2O[C@H](CO)[C@@H](O)[C@H](O)[C@H]2O[C@H]2C[C@](C)(N)[C@H](O)[C@H](C)O2)Oc2ccc(cc2Cl)[C@H]1O.Cl,0.05858
24,C#C[C@]1(OC(C)=O)CC[C@H]2[C@@H]3CCC4=CC(=NO)CC[C@@H]4[C@H]3CC[C@@]21CC,-0.3327
25,CCOc1ccc2nc(S(N)(=O)=O)sc2c1 [ETHOXZOLAMIDE],2.099
26,CC12CC3CC(C)(C1)CC(N)(C3)C2.Cl [MEMANTINE HYDROCHLORIDE],0.5095
27,CN1CCC(=C2c3ccccc3CC(=O)c3sccc32)CC1.O=C(O)/C=C/C(=O)O [KETOTIFEN FUMARATE],0.837
